In PMC5700166:

What was measured:
Test in all cases: protein-binding microarray (PBM); PBM: ~300 nM protein, 6 mM HEPES pH 7.8, 80 mM KCl, 0.5 mM EDTA, 0.5 mM EGTA, 6% glycerol, 35 ng/ul poly-dIdC, 1% milk, 1 h, room temperature; Ap Aiptasia and Nv Nematostella (sea anemones) / Co Capsaspora / Aq Amphimedon (sponge) / Dm Drosophila / Hu human; RHD is the Rel homology domain; high values mean tight binding
Conditions in all cases: dsDNA, one strand shown
GST-Dm-Relish = target: T1, GST-Dm-Relish (Drosophila melanogaster, UniProt Q94527 99-473)
T1 sequence: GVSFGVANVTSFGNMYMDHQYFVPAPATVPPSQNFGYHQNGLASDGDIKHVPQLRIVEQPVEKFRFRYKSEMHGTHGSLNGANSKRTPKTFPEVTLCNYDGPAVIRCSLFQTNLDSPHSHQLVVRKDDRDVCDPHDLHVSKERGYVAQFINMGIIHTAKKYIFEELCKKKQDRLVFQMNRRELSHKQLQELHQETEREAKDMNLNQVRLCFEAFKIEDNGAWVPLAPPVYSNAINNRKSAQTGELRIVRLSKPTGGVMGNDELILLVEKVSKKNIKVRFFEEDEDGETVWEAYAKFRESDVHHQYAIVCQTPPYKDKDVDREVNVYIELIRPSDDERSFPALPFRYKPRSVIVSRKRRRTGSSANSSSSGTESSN

GST-Aq-NF-kB = target: T2, GST-Aq-NF-kB (Amphimedon queenslandica, UniProt A9Y5G7 2-389)
T2 sequence: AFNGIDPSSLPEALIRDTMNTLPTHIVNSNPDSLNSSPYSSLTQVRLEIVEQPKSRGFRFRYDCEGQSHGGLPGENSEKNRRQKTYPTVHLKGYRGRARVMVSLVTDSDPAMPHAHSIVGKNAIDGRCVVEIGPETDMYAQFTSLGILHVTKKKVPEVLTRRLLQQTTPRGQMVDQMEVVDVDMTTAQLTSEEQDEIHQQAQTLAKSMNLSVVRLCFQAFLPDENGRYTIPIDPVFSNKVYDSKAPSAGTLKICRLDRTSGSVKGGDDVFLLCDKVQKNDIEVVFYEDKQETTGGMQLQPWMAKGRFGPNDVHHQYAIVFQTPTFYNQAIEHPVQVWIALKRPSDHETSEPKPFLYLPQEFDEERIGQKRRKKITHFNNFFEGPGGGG

GST-Co-NF-kB = target: T3, GST-Co-NF-kB (Capsaspora owczarzaki, UniProt F1ARL5 200-546)
T3 sequence: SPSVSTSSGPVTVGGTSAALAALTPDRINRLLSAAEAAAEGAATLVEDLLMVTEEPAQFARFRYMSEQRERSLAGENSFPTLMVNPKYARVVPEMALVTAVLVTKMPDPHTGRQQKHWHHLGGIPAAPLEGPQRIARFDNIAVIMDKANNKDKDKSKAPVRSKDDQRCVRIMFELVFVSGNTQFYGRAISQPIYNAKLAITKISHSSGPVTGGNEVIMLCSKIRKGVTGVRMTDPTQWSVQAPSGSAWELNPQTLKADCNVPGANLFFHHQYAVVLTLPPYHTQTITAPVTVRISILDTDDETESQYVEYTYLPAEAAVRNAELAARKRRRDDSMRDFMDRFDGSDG

Row | Sequence | binding signal (GST-Dm-Relish) [z-score] | binding signal (GST-Aq-NF-kB) [z-score] | binding signal (GST-Co-NF-kB) [z-score]
1 | CCGATTAACATCAGAAAATTTCCTGATGTTAATCGGGTCTTGATTCGCTTGACGCTGCTG | 1.75 | 2.09 | 
2 | CCGATTAACATCAAAAAATTCCGTGATGTTAATCGGGTCTTGATTCGCTTGACGCTGCTG | 2.44 | 2.61 | 1.34
3 | CCGATTAACATCAACGGAAATCCTGATGTTAATCGGGTCTTGATTCGCTTGACGCTGCTG | 1.24 | 1.17 | 
4 | CCGATTAACATCAGGATTTTCCATGATGTTAATCGGGTCTTGATTCGCTTGACGCTGCTG | 1.28 | 2.57 | 
5 | CCGATTAACATCACAGGATTTCCTGATGTTAATCGGGTCTTGATTCGCTTGACGCTGCTG | 1.81 | 1.18 | 
6 | CCGATTAACATCACGGGATGTACTGATGTTAATCGGGTCTTGATTCGCTTGACGCTGCTG | 5.98 | 1.26 | 
7 | CCGATTAACATCAGGAAAGACCATGATGTTAATCGGGTCTTGATTCGCTTGACGCTGCTG | 1.35 | 1.49 | 
8 | CCGATTAACATCACGGAAAAACCTGATGTTAATCGGGTCTTGATTCGCTTGACGCTGCTG | 2.16 | 3.55 | 
9 | CCGATTAACATCAGGGCTTTCCATGATGTTAATCGGGTCTTGATTCGCTTGACGCTGCTG | 3.94 | 3.39 | 
10 | CCGATTAACATCAGGAATTTACATGATGTTAATCGGGTCTTGATTCGCTTGACGCTGCTG | 5.41 | 1.28 | 
11 | CCGATTAACATCACAGGGTTTCCTGATGTTAATCGGGTCTTGATTCGCTTGACGCTGCTG | 2.82 | 1.57 | 
12 | CCGATTAACATCACGGAATTCCGTGATGTTAATCGGGTCTTGATTCGCTTGACGCTGCTG | 1.22 | 1.25 | 
13 | CCGATTAACATCACGGAAAGTCCTGATGTTAATCGGGTCTTGATTCGCTTGACGCTGCTG | 3.12 | 5.28 | 
14 | CCGATTAACATCACAGAATTTCCTGATGTTAATCGGGTCTTGATTCGCTTGACGCTGCTG | 1.09 | 1.36 | 
15 | CCGATTAACATCAGCGGAAATCCTGATGTTAATCGGGTCTTGATTCGCTTGACGCTGCTG | 1.26 | 1.07 | 
16 | CCGATTAACATCACGTAATTTCCTGATGTTAATCGGGTCTTGATTCGCTTGACGCTGCTG | 1.85 | 1.14 | 
17 | CCGATTAACATCACGGTTTTTCCTGATGTTAATCGGGTCTTGATTCGCTTGACGCTGCTG | 3.51 | 3.6 | 
18 | CCGATTAACATCAGGACTTTACATGATGTTAATCGGGTCTTGATTCGCTTGACGCTGCTG | 6.1 | 1.25 | 
19 | CCGATTAACATCAGAAATTTCCATGATGTTAATCGGGTCTTGATTCGCTTGACGCTGCTG | 1.25 | 1.68 | 
20 | CCGATTAACATCAGGAAAATCCATGATGTTAATCGGGTCTTGATTCGCTTGACGCTGCTG | 1.26 | 2.69 | 
21 | CCGATTAACATCAGGAAACCCACTGATGTTAATCGGGTCTTGATTCGCTTGACGCTGCTG | 3.86 | 1.01 | 

Row | Sequence | binding signal (GST-Dm-Relish) [z-score] | binding signal (GST-Aq-NF-kB) [z-score] | binding signal (GST-Co-NF-kB) [z-score]
22 | CCGATTAACATCAGGAAATCCACTGATGTTAATCGGGTCTTGATTCGCTTGACGCTGCTG | 2.24 | 1.15 | 
23 | CCGATTAACATCAGGAATCTCCATGATGTTAATCGGGTCTTGATTCGCTTGACGCTGCTG | 1.01 | 1.6 | 
24 | CCGATTAACATCACGGAAACTCCTGATGTTAATCGGGTCTTGATTCGCTTGACGCTGCTG | 1.23 | 3.4 | 
25 | CCGATTAACATCAAAGGATTTCCTGATGTTAATCGGGTCTTGATTCGCTTGACGCTGCTG | 1.74 | 1.01 | 
26 | CCGATTAACATCAGGATTTTTCATGATGTTAATCGGGTCTTGATTCGCTTGACGCTGCTG | 1.76 | 1.09 | 
27 | CCGATTAACATCAAAAAATTCCATGATGTTAATCGGGTCTTGATTCGCTTGACGCTGCTG | 2.59 | 1.71 | 
28 | CCGATTAACATCAAGGAAATTCCTGATGTTAATCGGGTCTTGATTCGCTTGACGCTGCTG | 2.23 | 4.14 | 
29 | CCGATTAACATCACCGGAAATCCTGATGTTAATCGGGTCTTGATTCGCTTGACGCTGCTG | 2.06 | 2.27 | 
30 | CCGATTAACATCAGGAAAGTACATGATGTTAATCGGGTCTTGATTCGCTTGACGCTGCTG | 6.88 | 1.61 | 
31 | CCGATTAACATCAAGGAAAGTACTGATGTTAATCGGGTCTTGATTCGCTTGACGCTGCTG | 4.7 | 2.33 | 
32 | CCGATTAACATCACGGAAACTACTGATGTTAATCGGGTCTTGATTCGCTTGACGCTGCTG | 1.84 | 1.46 | 
33 | CCGATTAACATCAGGAAAAACCATGATGTTAATCGGGTCTTGATTCGCTTGACGCTGCTG | 2.39 | 2.94 | 
34 | CCGATTAACATCAGAAAATTCCATGATGTTAATCGGGTCTTGATTCGCTTGACGCTGCTG | 1.53 | 1.51 | 
35 | CCGATTAACATCAGGAGTTTCCATGATGTTAATCGGGTCTTGATTCGCTTGACGCTGCTG | 1.28 | 2.43 | 
36 | CCGATTAACATCAAGTAATTTCCTGATGTTAATCGGGTCTTGATTCGCTTGACGCTGCTG | 2.36 | 1.18 | 
37 | CCGATTAACATCAGGGCAAGTACTGATGTTAATCGGGTCTTGATTCGCTTGACGCTGCTG | 1.44 | 2.28 | 
38 | CCGATTAACATCAAAAAAACTCCTGATGTTAATCGGGTCTTGATTCGCTTGACGCTGCTG | 3.63 | 1.83 | 
39 | CCGATTAACATCAAAAATTCCGGTGATGTTAATCGGGTCTTGATTCGCTTGACGCTGCTG | 2.45 | 2.94 | 
40 | CCGATTAACATCAAGGAAAATCCTGATGTTAATCGGGTCTTGATTCGCTTGACGCTGCTG | 1.5 | 3.1 | 
41 | CCGATTAACATCAGGAAAGTCCATGATGTTAATCGGGTCTTGATTCGCTTGACGCTGCTG | 3.2 | 3.71 | 
42 | CCGATTAACATCAGGTTCTTACCTGATGTTAATCGGGTCTTGATTCGCTTGACGCTGCTG | 1.79 | 1.38 | 

Row | Sequence | binding signal (GST-Dm-Relish) [z-score] | binding signal (GST-Aq-NF-kB) [z-score] | binding signal (GST-Co-NF-kB) [z-score]
43 | CCGATTAACATCACGTACTTTCCTGATGTTAATCGGGTCTTGATTCGCTTGACGCTGCTG | 4.78 | 2.39 | 
44 | CCGATTAACATCAGGGATGCCCATGATGTTAATCGGGTCTTGATTCGCTTGACGCTGCTG | 6.66 | 2.22 | 
45 | CCGATTAACATCAGGAAATTACATGATGTTAATCGGGTCTTGATTCGCTTGACGCTGCTG | 5.09 | 1.17 | 
46 | CCGATTAACATCAAAAATTTCCTTGATGTTAATCGGGTCTTGATTCGCTTGACGCTGCTG | 1.94 | 2.1 | 
47 | CCGATTAACATCAGGAAAGGCCATGATGTTAATCGGGTCTTGATTCGCTTGACGCTGCTG | 1.29 | 1.31 | 
48 | CCGATTAACATCACGGGCATCCCTGATGTTAATCGGGTCTTGATTCGCTTGACGCTGCTG | 5.06 | 3.09 | 
49 | CCGATTAACATCAAAAATTTCCGTGATGTTAATCGGGTCTTGATTCGCTTGACGCTGCTG | 1.61 | 2.63 | 
50 | CCGATTAACATCACGTGCTTTCCTGATGTTAATCGGGTCTTGATTCGCTTGACGCTGCTG | 2.88 | 1.36 | 
51 | CCGATTAACATCAGGAATTTCCATGATGTTAATCGGGTCTTGATTCGCTTGACGCTGCTG | 2.65 | 3.89 | 
52 | CCGATTAACATCAGGACTTTCCATGATGTTAATCGGGTCTTGATTCGCTTGACGCTGCTG | 3.27 | 4.23 | 
53 | CCGATTAACATCAAAGGAATTCCTGATGTTAATCGGGTCTTGATTCGCTTGACGCTGCTG | 3.78 | 2.38 | 
54 | CCGATTAACATCACGTAAAACCCTGATGTTAATCGGGTCTTGATTCGCTTGACGCTGCTG | 3.01 | 2.12 | 
55 | CCGATTAACATCAAAAAATTCCTTGATGTTAATCGGGTCTTGATTCGCTTGACGCTGCTG | 2.73 | 2.21 | 
56 | CCGATTAACATCAGGAATTCCAATGATGTTAATCGGGTCTTGATTCGCTTGACGCTGCTG | 2.77 | 1.38 | 
57 | CCGATTAACATCAATAAATTTCCTGATGTTAATCGGGTCTTGATTCGCTTGACGCTGCTG | 1.55 | 1.86 | 
58 | CCGATTAACATCACGGAATTGCCTGATGTTAATCGGGTCTTGATTCGCTTGACGCTGCTG | 1.01 | 1.14 | 
59 | CCGATTAACATCACCGGATTTCCTGATGTTAATCGGGTCTTGATTCGCTTGACGCTGCTG | 1.86 | 1.54 | 
60 | CCGATTAACATCAAAAATTCCTATGATGTTAATCGGGTCTTGATTCGCTTGACGCTGCTG | 1.74 | 1.2 | 
61 | CCGATTAACATCAGTACTTTCCATGATGTTAATCGGGTCTTGATTCGCTTGACGCTGCTG | 5.35 | 1.95 | 
